Six1-Eya2 inh = inhibitors of human Six1/Eya2 interaction. AlphaScreen GST-Six1/His-Eya2 binding, biochemical; stronger effect = lower value. activity change, % (test concentration not listed). 360,000 tested, 0.56% active. AID 651725; in the data active = activity change below about -65%; inconclusive = mostly about -30% to -63%
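AlphaScreen luminescence read after one hour at 37 °C in darkness. Pin-transferred compounds met GST-Six1 and His-Eya2 protein (5X stock 250 nM/500 nM) plus glutathione donor and Ni-chelate acceptor beads (5X, 50 ug/mL).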
JMJD2A Tudor inh = JMJD2A Tudor domain (human) inhibition; Potency, µM (highest dose often 114 µM), actives largely listed as inhibitors; 390,000 tested, 4.4% active; AlphaScreen JMJD2A-Tudor / H3K4me3 peptide binding; O75164; note: nearly all actives have a fitted effect of over 50% in size
BAZ2B inh = BAZ2B (human) inhibition; 360,000 tested, 4.4% active; AlphaScreen BAZ2B-H3K14Ac peptide displacement; Q9UIF8; Potency, µM (top dose mostly 114 µM), most hits filed as inhibitors; note: nearly all actives have a fitted effect of over 60% in size
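Compounds, titrated to a top concentration of 110 uM, were incubated 30 min at room temperature with preformed BAZ2B/acetyl-K14 H3 peptide complex (50 nM each). Proximity signal was measured by AlphaScreen after 20 min with beads.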
CtBP-E1A blk = CtBP/E1A binding inhibition; AlphaScreen GST-E1A/His-CtBP binding, 1536-well; stronger effect = lower value; 340,000 tested, 0.49% active; AID 651724; activity change, % (test concentration not listed); in the data active = activity change below about -65%; inconclusive = mostly about -30% to -63%
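Protein mix (5X: 125 nM each GST-E1A, His-CtBP) was incubated with pinned compound 2 h at 37 deg C in dark, in 50 mM Tris pH 8.0 buffer with 300 mM NaCl. Glutathione donor and nickel acceptor beads followed; AlphaScreen signal read after 1 h.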
HP1b chromo inh = HP1-beta chromodomain-methylated histone interaction inhibition | P83916 | AlphaScreen HP1-beta / biotin-H3K9me3 peptide binding | Potency, µM (top dose mostly 114 µM), hits mostly inhibitors | 390,000 tested, 0.56% active; note: nearly all actives have a fitted effect of over 70% in size
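HP1-beta protein (50 nM final) preincubated 30 min at room temperature with biotinylated H3(1-18)K9me3 peptide (50 nM) in PBS pH 7.4, 0.01% Tween-20, then compound added for 30 min. AlphaScreen streptavidin donor/nickel chelate acceptor beads (10 ug/mL final), 30 min dark, luminescence read.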
G9a inh = G9a (human) methyltransferase inhibition; Q96KQ7; G9a H3K9 monomethylation, AlphaScreen, 2 h; Potency, µM (titrated, usually from 102 µM), hits mostly inhibitors; 350,000 tested, 8.8% active; AID 504332; note: nearly all actives have a fitted effect of over 75% in size
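Methyltransferase reactions run at room temperature for 2 h (20 nM enzyme, 500 nM biotin-H3K9 peptide, 20 uM SAM) after a 15 min compound preincubation; product detected by AlphaScreen beads and anti-H3K9me1 antibody.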
A number is an active result; i = inactive; ? = inconclusive; nt = no result given; ! = not active in a repeat; [ ] = remark or other dose. A selection: hits, their analogues and other compounds. The true share with any hit is near 10%. Unless noted, calls come from the whole dose curve; as a rule, active = well fitted inhibition curve with a large enough effect; inconclusive = small, poorly fitted or top-dose-only effect; inactive = no such curve, though single readings can be large or run the other way.

SMILES	Six1-Eya2 inh	JMJD2A Tudor inh	BAZ2B inh	CtBP-E1A blk	HP1b chromo inh	G9a inh
NC(=O)C(CC(=O)O)NC(=O)[C@@H]1CCCNc2c(I)cc([N+](=O)[O-])cc2C(=O)N[C@@H](CO)C(=O)N[C@@H](Cc2ccc(O)cc2)C(=O)N1 (stereo not given in full)	i	?	i	i	i	50µM
COc1cccc(CNC(=O)c2ccc3oc(=O)n(Cc4ccccc4)c3c2)c1	nt	i	i	nt	i	?
O=[N+]([O-])c1ccc(N=Nc2ccc(O)c3ccccc23)cc1	?	3.2µM	nt	-70	7.9µM	nt
COc1cccc(CNC(=O)Cn2c(SCC(=O)Nc3ccc(F)cc3)nc3ccccc32)c1	nt	i	i	nt	i	i
C/C(CCC12CC3CC(CC(C3)C1)C2)=N\NC(N)=S	i	?	?	i	i	i
Cc1nn(S(=O)(=O)c2ccc(C(C)C)cc2)c(C)c1S(=O)(=O)N1CCCCCC1	nt	i	i	nt	i	i
Cc1ccc(C(=O)COC(=O)c2cccc(NC(=O)c3ccc(Cl)cc3Cl)c2)cc1	nt	i	i	nt	i	i
Cc1nn(S(=O)(=O)c2ccc(C(C)C)cc2)c(C)c1S(=O)(=O)N1CCOCC1	i	79µM	?	i	i	35µM
COc1ccc(Cc2nnc(Nc3ccccc3)s2)cc1Br	i	i	i	nt	i	i
CCOc1cc2[nH]c(=O)n(CCCCC(=O)N3CCN(c4ccc(OC)cc4)CC3)c(=O)c2cc1OCC	nt	i	i	nt	i	i
Cc1[nH]c2ccccc2c1Cc1n[nH]c(=S)o1	i	79.4µM	i	i	i	8.91µM
Cc1c(O)c(=O)n(-c2ccccc2)n1C	i	i	i	i	i	8.91µM
COc1ccccc1Cc1nc2ccccc2nc1SCC(=O)Nc1cccc(Cl)c1C	nt	i	i	nt	i	i
CCN(C(=O)c1ccco1)c1nc(-c2ccc(OC)cc2)cs1	i	i	79µM	nt	i	i
COCCCNC(=O)C[C@H]1C[C@H](C(=O)N2CCOCC2)[C@@]2(CCC3CCCC3)c3[nH]c4cc(-c5ccco5)ccc4c3CCN2C1=O	i	79.4µM	nt	i	?	nt
O=C(CSc1nc2[nH]ncc2c(=O)[nH]1)Nc1nccs1	nt	nt	i	nt	nt	i
COc1ccc(Cl)cc1NC(=O)c1ccc2c(SCC(=O)O)c3c(nc2c1)CCCC3	i	i	i	i	?	50.1µM
COc1cc2ccccc2cc1C(=O)O	i	i	i	i	i	i
CC(c1nc2ccccc2c(=O)[nH]1)N1CCN(C)CC1 (stereo not given)	i	71µM	i	i	?	?
CN(C)S(=O)(=O)c1cccc(COC(=O)c2cc([N+](=O)[O-])ccc2N2CCOCC2)c1	i	i	i	i	i	56µM
O=C(c1cccc(NS(=O)(=O)c2ccc(F)c(F)c2)c1)N1CCN(C(c2ccccc2)c2ccccc2)CC1	i	i	i	i	i	50µM
COc1ccc(Cc2c(C)nn(-c3nc(C)c(C(=O)Nc4ccc(C)cc4C)s3)c2C)cc1	nt	?	i	nt	i	i
O=[N+]([O-])c1cccnc1N1CCC(c2cc(-c3cccc(C(F)(F)F)c3)n[nH]2)CC1	i	i[11.4 µM]	35µM	i	?	?
O=S(=O)(c1ccccc1)c1nc(NC2CC2)sc1Cl	i	i	i	i	i	i
N#Cc1nc(COc2ccc(Br)cc2)oc1NCCN1CCOCC1	i	i	?	i	i	50µM
SMILES	Six1-Eya2 inh	JMJD2A Tudor inh	BAZ2B inh	CtBP-E1A blk	HP1b chromo inh	G9a inh
Cc1cc(C(=O)c2cccs2)c(N)s1	i	?	i	i	?	40µM
CC(C)CCn1c(=O)c2sccc2n2c(CCCC(=O)NC(C)C)nnc12	nt	i	i	nt	i	i
O=C(C#Cc1ccccc1)c1ccco1	i	i	i	i	i	39.8µM
Cc1csc(N/N=C\c2cccnc2)n1	i	i[11.4 µM]	nt	nt	i	45µM
Cc1cccc(C(=O)Nc2cc3c(cc2N2CCCCC2)n(C)c(=O)n3C)c1	nt	i	50µM	nt	i	i
O=C1c2ccccc2NC(c2ccc(OCc3ccccc3)c(OCc3ccccc3)c2)N1Cc1ccco1 (stereo not given)	nt	i	nt	nt	i	nt
Cc1noc(/C=C/c2ccco2)c1S(=O)(=O)N1CCC(C(=O)Nc2ccc(F)c(Cl)c2)CC1	nt	i	nt	nt	i	i
O=C(CCS(=O)(=O)c1cccc2nonc12)Nc1c(F)cccc1F	nt	i	i	nt	i	i
Nc1ccc(C(=O)O)cc1[N+](=O)[O-]	i	i	i	i	i	i
Cc1noc(C)c1-c1ccc2ncnc(NCc3ccc4c(c3)OCO4)c2c1	nt	i	nt	nt	nt	nt
Cc1ccc(C2(O)CN(c3ccccc3C)C3=[N+]2CCS3)cc1 (stereo not given)	i	i	i	i	i	32µM
Cc1cccc(NC(=O)CNC(=O)c2cc(C3CC3)nn2-c2ccccc2)c1C	i	i	i	i	i	50µM
Cc1ccc(OCCN2CCN(CC(O)Cn3c4ccccc4c4ccccc43)CC2)cc1 (stereo not given)	nt	nt	20µM	nt	nt	8.91µM
CCN1CCN(CC(=O)c2ccc(OC)cc2)CC1	i	i	i	i	i	44.7µM
COc1cc(-c2nc(Cn3nnc(C(=O)Nc4ccccc4C)c3C)c(C)o2)cc(OC)c1OC	nt	i	i	nt	i	i
COCCNC(=O)c1cnn(-c2ccc(C)cc2C)c1C1CCN(C(=O)OC(C)(C)C)CC1	nt	i	i	nt	i	i
Cc1ccc(N2C(=O)CS/C2=C(\C(Cl)=C(Cl)Cl)[N+](=O)[O-])cc1	i	40µM	45µM	i	?	20µM
Cc1cc(C(F)F)n2nc(C(=O)Nc3ccc(C(C)C)cc3)nc2n1	nt	i	i	nt	i	i
c1ccc(-c2ccccc2OCCOCCN2CCNCC2)cc1	i	i	22.4µM	i	i	nt
CCCS(=O)(=O)Nc1ccc(N2CCCCC2)c(S(=O)(=O)Nc2ccccc2OC)c1	i	i	i	i	i	11µM
NNc1nc(-c2ccccc2)cc(-c2ccccc2)n1	i	i	?	i	i	i
Cc1ccc(C(=O)NCc2ccc(N(C)C)cc2)cc1NC(=O)c1nsc2ccccc12	nt	?	?	nt	i	i
C[C@H]1c2cccc(O)c2C(O)=C2C(=O)[C@]3(O)C(O)=C(C(N)=O)C(=O)[C@@H](N(C)C)[C@@H]3[C@@H](O)[C@@H]21	i	13µM	8.9µM	i	i	2.7µM!
Cn1cnc([N+](=O)[O-])c1Sc1nc2ccccc2[nH]1	i	i	i	i	i	i
C/C(=N\NC(=S)Nc1c(C)cccc1C)c1ccc(OC(F)F)cc1	i	?	i	i	i	8.9µM
Cc1ccc(CNC(=O)c2cn(C3CCCC3)c(=O)c3c2c2ccccc2n3C)o1	nt	nt	56µM	nt	nt	11µM
COc1cccc(N2CCN(Cc3cccnc3)CC2)c1	i	3.16µM	39.8µM	i	56.2µM	14.1µM
CN1CCN(C(c2ccccc2)c2sc3nc(-c4ccco4)nn3c2O)CC1 (stereo not given)	nt	i	i	nt	i	i
CC(=O)Nc1cccc(OCc2cccc(C3Nc4ccccc4C(=O)N3Cc3ccco3)c2)c1 (stereo not given)	nt	32µM	nt	nt	nt	nt

From PubChem BioAssay
